# From PubChem BioAssay (EPA / NIEHS)
# Where “and” joins values, the source holds several entries; their conditions need not be identical. Identical values can stand only once. Records with an inconclusive call do not appear. The source holds several records for some structures; these can differ, active in one and inactive in another. Calls of active or inactive are those of the source. How the source made its calls: active means hit-call score of the fitted dose curve at least 0.9, where 1 is the maximum; inconclusive means response in the unintended direction; inactive means score below 0.9.
# Key:
# [1] = ACEA_AR_agonist_AUC_viability: ACEA Biosciences xCELLigence Real-Time Cell Analysis on Androgen Receptor Agonism for Viability (AID 2283775);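 on AC50: viability read 80 hours after compound addition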
# Method in brief: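 Viability endpoint from xCELLigence impedance in 22Rv1 prostate cells at 80 h. Eight-point series, 100 uM maximum final.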
# [2] = ACEA_AR_antagonist_AUC_viability: ACEA Biosciences xCELLigence Real-Time Cell Analysis on Androgen Receptor Antagonism for Viability (AID 2283776);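 further: 22Rv1 human prostate cancer cells growing on impedance electrode plates; area under impedance growth curve at 80 h after dosing as viability; hits lower the growth signal relative to DMSO meaning cytotoxicity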
# Method in brief: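 22Rv1 prostate cells, continuous dosing up to 100 uM final (0.5% DMSO max), duplicate plates. Growth measured by impedance; AUC at 80 h, loss of signal vs DMSO.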
# [3] = ACEA_ER_AUC_viability: ACEA Biosciences xCELLigence Real-Time Cell Analysis on Estrogen Receptor Agonism for Viability (AID 2283782);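 further: hit means loss of impedance signal meaning reduced cell growth or viability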
# Method in brief: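 Continuous-exposure impedance cell analysis uses T-47D cells in charcoal-stripped serum, eight 1:4 dilutions topping at 100 uM final, biological duplicate. Area under the growth curve at 80 h is fitted against DMSO baseline.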
# [4] = tested on: chicken Androgen Receptor (AR), gene 422165; experiment: ATG_chAR_XSP1: Attagene TRANS-FACTORIAL Multi-Species (XSP1) HepG2 Assay for chicken Androgen Receptor (AR) (AID 2283768)
# Method in brief: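 Reporter mRNA read by RT-PCR with fluorescent labelling and capillary electrophoresis 24 h after chemical dosing of transiently transfected HepG2 cells. Chicken AR-Gal4 chimera, partially stimulated with 3 nM 6-alpha-fluorotestosterone; activity fitted upward relative to DMSO.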
# [5] = tested on: zebrafish Androgen Receptor (AR), gene 100005148; experiment: ATG_zfAR_XSP1: Attagene TRANS-FACTORIAL Multi-Species (XSP1) HepG2 Assay for zebrafish Androgen Receptor (AR) (AID 2283771)
# Method in brief: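 Gain-of-signal versus DMSO was measured as reporter transcripts quantified by RT-PCR, fluorescent labelling and capillary electrophoresis after 24 h chemical exposure. The cells were HepG2 expressing a chimeric zebrafish AR-GAL4, co-stimulated with 3 nM 6-alpha-fluorotestosterone.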
# [6] = target: zebrafish Estrogen Receptor (ESR1), esr1 (gene 259252) (UniProt P57717); experiment: ATG_zfER1_XSP1: Attagene TRANS-FACTORIAL Multi-Species (XSP1) HepG2 Assay for zebrafish Estrogen Receptor (ESR1) (AID 2283772)
# Method in brief: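 Exogenous chimeric receptor-GAL4 activity is measured in transiently transfected human HepG2 liver cells after 24 h compound exposure. Reporter transcripts are detected by RT-PCR and fluorescent capillary electrophoresis, analysed for signal gain relative to DMSO.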
# [7] = tested on: zebrafish Estrogen Receptor (ESR2B), gene 317733; experiment: ATG_zfER2b_XSP1: Attagene TRANS-FACTORIAL Multi-Species (XSP1) HepG2 Assay for zebrafish Estrogen Receptor (ESR2B) (AID 2283773)
# Method in brief: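 Human hepatoma HepG2, transiently transfected with multi-reporter units; exogenous zebrafish ESR2B-Gal4 activity measured. Exposure 24 h alongside 3 nM 6-alpha-fluorotestosterone to partly stimulate AR.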
# [8] = tested on: frog Estrogen Receptor (ESR2), gene 100174814; experiment: ATG_frER2_XSP1: Attagene TRANS-FACTORIAL Multi-Species (XSP1) HepG2 Assay for frog Estrogen Receptor (ESR2) (AID 2283774)
# Method in brief: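 Multiplexed TRANS-format reporter assay in human hepatoma HepG2: chimeric nuclear receptor-Gal4 activity reported as mRNA induction at 24 h, detected by fluorescent RT-PCR products on capillary electrophoresis and fitted upward from DMSO baseline.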
# [9] = tested on: zebrafish Estrogen Receptor (ESR2A), gene 317734; experiment: ATG_zfER2a_XSP1: Attagene TRANS-FACTORIAL Multi-Species (XSP1) HepG2 Assay for zebrafish Estrogen Receptor (ESR2A) (AID 2283778)
# Method in brief: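 Gain-of-signal reporter transcription readout from GAL4-UAS units in transiently transfected HepG2 cells, 24 h exposure, 3 nM 6-alpha-fluorotestosterone co-present. Detection by RT-PCR with capillary electrophoresis fluorescence.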
# [10] = target: chicken Estrogen Receptor (ESR1), ESR1 (gene 396099) (UniProt P06212); experiment: ATG_chERa_XSP1: Attagene TRANS-FACTORIAL Multi-Species (XSP1) HepG2 Assay for chicken Estrogen Receptor (ESR1) (AID 2283779)
# Method in brief: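 Gain-of-signal reporter transcription, relative to DMSO, was scored in transiently transfected HepG2 cells after a 24 h dose. Fluorescence intensity of amplified, digested reporter cDNA fragments served as the endpoint.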
# [11] = target: Estrogen receptor (Homo sapiens) (UniProt P03372); experiment: ATG_hERa_XSP1: Attagene TRANS-FACTORIAL Multi-Species (XSP1) HepG2 Assay for human Estrogen Receptor (ESR1) (AID 2283780)
# Method in brief: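 Reporter transcripts from multiplexed GAL4-UAS units driven by NR-Gal4 chimeras in transiently transfected HepG2 were measured by RT-PCR with capillary electrophoresis 24 h post-dose, with 3 nM 6-alpha-fluorotestosterone present; gain-of-signal relative to DMSO.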
# [12] = tested on: turtle Estrogen Receptor (ESR1), gene 101933533; experiment: ATG_trERa_XSP1: Attagene TRANS-FACTORIAL Multi-Species (XSP1) HepG2 Assay for turtle Estrogen Receptor (ESR1) (AID 2283781)
# Method in brief: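 Cell-based chimeric NR-Gal4 transactivation; HepG2; 24 h dosing; mRNA reporter detected by RT-PCR and capillary electrophoresis fluorescence.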
# [13] = STM_H9_NormalizedViability: Cytotoxicity Assessment at 120 hours in the Stemina devTOX quickPredict H9 human embryonic stem cell (hESC)-based Assay (AID 2283784)
# Method in brief: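 Here, H9 cells received test compound with daily medium renewal. Each plate included methotrexate references (1uM, 5 nM), 0.1% DMSO and media blanks; CellTiter-Fluor RFU was normalized to DMSO.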
# [14] = target: Estrogen receptor beta (Homo sapiens) (UniProt Q92731); experiment: ATG_hERb_XSP1: Attagene TRANS-FACTORIAL Multi-Species (XSP1) HepG2 Assay for human Estrogen Receptor (ESR2) (AID 2283788)
# Method in brief: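 Multiplexed trans-activation in transfected HepG2: ERβ-Gal4 reporter transcripts after 24 h treatment, detected by RT-PCR plus capillary electrophoresis.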
# [15] = ATG_M_06_XSP1: Attagene TRANS-FACTORIAL Multi-Species (XSP1) HepG2 Assay for M06 Transcription Factor (Internal Marker) (AID 2283790)
# Method in brief: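 This background-control readout tracks M06 reporter mRNA, measured by RT-PCR and capillary electrophoresis. HepG2 cells transiently carrying the GAL4-UAS reporter panel were dosed for 24 h with 3 nM 6-alpha-fluorotestosterone added for partial AR stimulation; increases were scored relative to DMSO.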
# [16] = ATG_M_61_XSP1: Attagene TRANS-FACTORIAL Multi-Species (XSP1) HepG2 Assay for M61 Transcription Factor (Internal Marker) (AID 2283797)
# Method in brief: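 Background-control readout: reporter transcripts measured by RT-PCR and capillary electrophoresis 24 h after dosing transiently transfected HepG2 multi-reporter cells, with 3 nM 6-alpha-fluorotestosterone present. Fitted in the positive direction relative to DMSO.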
# [17] = ATG_M_19_XSP1: Attagene TRANS-FACTORIAL Multi-Species (XSP1) HepG2 Assay for M19 Transcription Factor (Internal Marker) (AID 2283798)
# Method in brief: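 Readout is reporter mRNA induction quantified via RT-PCR, 6-FAM labeling, HpaI digestion and capillary electrophoresis, fitted in the positive direction versus DMSO baseline. Transfected HepG2 cells exposed 24 h, medium including 3 nM 6-alpha-fluorotestosterone.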
# [18] = ATG_M_32_XSP1: Attagene TRANS-FACTORIAL Multi-Species (XSP1) HepG2 Assay for M32 Transcription Factor (Internal Marker) (AID 2283799)
# Method in brief: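 Reporter transcripts from the M32 internal-control unit measured by RT-PCR, FAM labelling, HpaI digestion and capillary electrophoresis after 24 h compound exposure of transfected HepG2, 3 nM 6-alpha-fluorotestosterone included; DMSO baseline, positive-direction fit.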
# [19] = target: AR (gene 367) (UniProt P10275); experiment: ACEA_AR_agonist_80hr: ACEA Biosciences xCELLigence Real-Time Cell Analysis on Androgen Receptor Agonism for Proliferation (AID 2283783);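 further: hits increase impedance growth signal above DMSO baseline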
# Method in brief: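 Real-time cell-growth kinetics were recorded by electrode impedance in 22Rv1 cells exposed to test chemicals up to 100 uM final; the 80 h timepoint served as the readout, fitted upward relative to DMSO controls, in biological duplicate.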
# [20] = target: AR (gene 367) (UniProt P10275); experiment: ACEA_AR_antagonist_80hr: ACEA Biosciences xCELLigence Real-Time Cell Analysis on Androgen Receptor Antagonism for Proliferation (AID 2283787);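 further: 22Rv1 human prostate cancer cells with growth followed by electrical impedance; hits lower the impedance growth signal relative to DMSO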
# Method in brief: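 Using 22Rv1 cells held in assay medium, we dosed compounds (100 uM maximum final, 1:4 serial, eight points, 0.5% DMSO at top) and recorded cell-electrode impedance; the 80 hr timepoint was analyzed against DMSO.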
# AR (gene 367), sequence (P10275 whole entry, looked up): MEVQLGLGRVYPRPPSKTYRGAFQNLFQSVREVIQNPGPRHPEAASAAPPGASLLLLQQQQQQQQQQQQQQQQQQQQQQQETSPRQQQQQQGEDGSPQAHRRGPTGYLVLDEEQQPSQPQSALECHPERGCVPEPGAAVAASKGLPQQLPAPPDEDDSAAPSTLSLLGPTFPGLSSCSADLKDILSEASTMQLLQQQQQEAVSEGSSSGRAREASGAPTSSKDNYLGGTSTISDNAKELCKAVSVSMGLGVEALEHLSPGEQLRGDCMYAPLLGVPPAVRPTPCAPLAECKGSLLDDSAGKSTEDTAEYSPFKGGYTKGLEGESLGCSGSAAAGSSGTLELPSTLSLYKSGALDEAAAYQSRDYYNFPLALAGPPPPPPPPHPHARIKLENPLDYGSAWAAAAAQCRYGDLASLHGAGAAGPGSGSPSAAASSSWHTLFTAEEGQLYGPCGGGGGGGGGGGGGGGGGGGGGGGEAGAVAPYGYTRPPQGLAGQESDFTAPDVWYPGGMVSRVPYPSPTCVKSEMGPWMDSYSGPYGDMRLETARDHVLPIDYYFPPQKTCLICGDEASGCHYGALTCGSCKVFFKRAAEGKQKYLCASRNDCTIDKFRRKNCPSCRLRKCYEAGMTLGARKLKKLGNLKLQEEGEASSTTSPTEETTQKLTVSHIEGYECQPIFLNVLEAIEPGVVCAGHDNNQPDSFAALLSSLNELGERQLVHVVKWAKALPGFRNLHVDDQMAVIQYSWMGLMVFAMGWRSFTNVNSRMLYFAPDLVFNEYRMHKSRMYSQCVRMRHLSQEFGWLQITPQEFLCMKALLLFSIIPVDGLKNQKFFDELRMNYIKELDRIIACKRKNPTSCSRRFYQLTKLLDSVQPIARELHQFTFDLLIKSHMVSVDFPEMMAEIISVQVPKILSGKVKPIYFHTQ
# zebrafish Estrogen Receptor (ESR1), esr1 (gene 259252), sequence (P57717 whole entry, looked up, the tested form may be a part): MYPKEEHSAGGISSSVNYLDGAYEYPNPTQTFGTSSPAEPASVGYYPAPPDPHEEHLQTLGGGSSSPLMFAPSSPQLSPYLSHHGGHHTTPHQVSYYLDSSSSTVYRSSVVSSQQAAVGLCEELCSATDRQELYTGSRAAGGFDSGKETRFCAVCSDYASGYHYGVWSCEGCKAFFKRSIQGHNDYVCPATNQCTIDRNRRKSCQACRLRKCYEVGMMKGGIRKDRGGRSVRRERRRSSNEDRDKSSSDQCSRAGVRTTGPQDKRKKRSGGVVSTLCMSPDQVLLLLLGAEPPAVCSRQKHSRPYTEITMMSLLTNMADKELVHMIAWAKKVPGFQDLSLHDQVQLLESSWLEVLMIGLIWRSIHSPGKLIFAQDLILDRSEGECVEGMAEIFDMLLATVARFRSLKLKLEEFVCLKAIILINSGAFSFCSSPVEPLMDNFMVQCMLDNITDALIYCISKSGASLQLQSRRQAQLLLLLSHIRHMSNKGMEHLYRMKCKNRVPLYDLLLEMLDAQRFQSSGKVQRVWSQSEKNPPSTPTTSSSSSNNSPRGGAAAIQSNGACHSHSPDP
# Estrogen receptor beta (Homo sapiens), sequence (Q92731 whole entry, looked up, the tested form may be a part): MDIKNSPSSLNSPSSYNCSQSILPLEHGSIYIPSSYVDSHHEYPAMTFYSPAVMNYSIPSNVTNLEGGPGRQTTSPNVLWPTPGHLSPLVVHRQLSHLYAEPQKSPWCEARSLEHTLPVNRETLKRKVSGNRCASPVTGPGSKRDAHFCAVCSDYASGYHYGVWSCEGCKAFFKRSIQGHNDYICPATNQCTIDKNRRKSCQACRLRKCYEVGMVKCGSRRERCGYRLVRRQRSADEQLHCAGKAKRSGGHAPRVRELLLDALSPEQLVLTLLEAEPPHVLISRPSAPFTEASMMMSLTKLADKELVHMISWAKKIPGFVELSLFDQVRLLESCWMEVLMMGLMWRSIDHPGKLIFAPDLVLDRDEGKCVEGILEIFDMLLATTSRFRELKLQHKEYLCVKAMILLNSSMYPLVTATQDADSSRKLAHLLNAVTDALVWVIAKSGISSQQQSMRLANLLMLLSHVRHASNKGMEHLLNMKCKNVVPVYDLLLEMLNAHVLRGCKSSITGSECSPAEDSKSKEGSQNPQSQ
# chicken Estrogen Receptor (ESR1), ESR1 (gene 396099), sequence (P06212 whole entry, looked up, the tested form may be a part): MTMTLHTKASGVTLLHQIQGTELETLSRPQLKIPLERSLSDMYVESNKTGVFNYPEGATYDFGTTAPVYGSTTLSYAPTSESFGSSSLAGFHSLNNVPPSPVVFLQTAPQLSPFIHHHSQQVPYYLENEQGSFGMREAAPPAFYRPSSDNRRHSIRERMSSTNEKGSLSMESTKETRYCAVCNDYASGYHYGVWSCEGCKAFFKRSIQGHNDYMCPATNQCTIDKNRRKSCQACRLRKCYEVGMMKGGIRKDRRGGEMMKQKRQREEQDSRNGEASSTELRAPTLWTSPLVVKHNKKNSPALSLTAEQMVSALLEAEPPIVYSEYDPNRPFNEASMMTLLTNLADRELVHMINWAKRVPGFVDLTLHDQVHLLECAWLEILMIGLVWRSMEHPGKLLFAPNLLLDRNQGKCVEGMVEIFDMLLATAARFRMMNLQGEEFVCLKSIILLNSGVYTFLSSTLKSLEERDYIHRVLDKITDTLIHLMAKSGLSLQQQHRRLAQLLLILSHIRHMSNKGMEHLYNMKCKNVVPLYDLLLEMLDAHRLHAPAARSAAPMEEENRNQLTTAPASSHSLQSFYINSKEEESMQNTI
# Estrogen receptor (Homo sapiens), sequence (P03372 whole entry, looked up, the tested form may be a part): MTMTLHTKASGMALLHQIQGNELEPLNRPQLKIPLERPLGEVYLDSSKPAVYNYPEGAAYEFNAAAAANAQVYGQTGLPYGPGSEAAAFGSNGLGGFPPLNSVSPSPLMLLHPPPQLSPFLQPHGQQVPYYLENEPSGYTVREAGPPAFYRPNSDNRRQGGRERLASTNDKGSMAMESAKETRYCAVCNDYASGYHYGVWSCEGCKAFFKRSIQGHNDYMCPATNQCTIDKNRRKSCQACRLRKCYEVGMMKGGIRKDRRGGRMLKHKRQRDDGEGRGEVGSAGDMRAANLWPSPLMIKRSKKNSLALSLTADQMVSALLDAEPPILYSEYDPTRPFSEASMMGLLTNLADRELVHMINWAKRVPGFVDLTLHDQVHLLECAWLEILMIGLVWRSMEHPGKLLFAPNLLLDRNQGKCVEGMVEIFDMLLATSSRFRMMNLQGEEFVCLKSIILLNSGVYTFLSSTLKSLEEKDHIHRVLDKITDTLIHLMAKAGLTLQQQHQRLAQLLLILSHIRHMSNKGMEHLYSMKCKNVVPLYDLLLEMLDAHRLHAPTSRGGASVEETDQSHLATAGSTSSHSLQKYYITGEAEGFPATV
compound,measurement,setting,value
CCCCN(CCCC)SN(C)C(=O)Oc1cccc2c1OC(C)(C)C2,AC50,[1],57.4 µM (active)
same,AC50,[2],49.2 µM (active)
same,AC50,[3],79.2 µM (active)
O=S(=O)(c1ccc(O)cc1)c1ccc(O)cc1,outcome,[1],inactive
Cc1ccc([N+](=O)[O-])cc1C,outcome,[1],inactive
same,outcome,[2],inactive
same,outcome,[3],inactive
O=P(Oc1ccccc1)(Oc1ccccc1)Oc1ccccc1,outcome,[4],inactive
same,outcome,[5],inactive
same,outcome,[6],inactive
same,AC50,[7],5.84 µM (active)
same,AC50,[8],2.77 µM (active)
same,outcome,[9],inactive
same,AC50,[10],0.8 µM (active)
same,AC50,[11],0.991 µM (active)
same,AC50,[12],1.66 µM (active)
same,AC50,[3],86.8 µM (active)
same,outcome,[13],inactive
same,outcome,[14],inactive
same,outcome,[15],inactive
same,outcome,[16],inactive
same,outcome,[17],inactive
same,outcome,[18],inactive
O=c1ssc(Cl)c1Cl,AC50,[1],0.671 µM (active)
same,outcome,[2],inactive
same,outcome,[3],inactive
CSC(C)(C)C=NO,outcome,[1],inactive
same,outcome,[2],inactive
same,outcome,[3],inactive
CCCN(CCC)c1c([N+](=O)[O-])cc(C(C)C)cc1[N+](=O)[O-],AC50,[1],45.2 µM (active)
same,AC50,[2],58.7 µM (active)
same,AC50,[3],87.3 µM (active)
CCCCOCCOP(=O)(OCCOCCCC)OCCOCCCC,outcome,[1],inactive
same,outcome,[2],inactive
O=P(OCC(Br)CBr)(OCC(Br)CBr)OCC(Br)CBr (stereo not drawn),AC50,[1],23.3 µM (active)
same,outcome,[2],inactive
same,outcome,[3],inactive
same,outcome,[19],inactive
same,outcome,[20],inactive
ClC1=C(Cl)C2(Cl)C3C(Cl)C(Cl)CC3C1(Cl)C2(Cl)Cl (stereo not drawn),AC50,[1],11.9 µM (active)
same,AC50,[2],13.6 µM (active)
same,AC50,[3],91.7 µM (active)
same,outcome,[19],inactive
same,AC50,[20],5.06 µM (active)
CCOc1ccc(C(C)(C)COCc2cccc(Oc3ccccc3)c2)cc1,outcome,[1],inactive
same,AC50,[2],50 µM (active)
CCOC(=O)c1ccccc1N,outcome,[1],inactive
O=P1(N(CCCl)CCCl)NCCCO1 (stereo not drawn),outcome,[1],inactive
same,outcome,[2],inactive
ClC(Cl)(Cl)c1ccccc1,outcome,[1],inactive
same,outcome,[2],inactive
CCCCN(CCCC)N=O,outcome,[1],inactive
same,outcome,[2],inactive
same,outcome,[3],inactive
O=C(O)C(Cl)Cl,outcome,[1],inactive
same,outcome,[2],inactive
O=[N+]([O-])c1ccccc1,outcome,[1],inactive
same,outcome,[2],inactive
ClC(Cl)c1ccccc1,outcome,[1],inactive
same,outcome,[2],inactive
CCCCc1ccc(O)cc1,outcome,[1],inactive
same,AC50,[2],8.13 µM (active)
same,AC50,[3],82.5 µM (active)
CCCCOCC1CO1 (stereo not drawn),outcome,[1],inactive
same,outcome,[2],inactive
same,outcome,[3],inactive
CCC(C)(C)c1ccc(O)cc1,AC50,[1],67 µM (active)
same,AC50,[2],71.7 µM (active)
same,AC50,[3],88.4 µM (active)
same,AC50,[13],50 µM (active)
CCOP(=S)(OCC)SCSCC,AC50,[1],83.4 µM (active)
same,outcome,[2],inactive
Nc1ccc(Cl)cc1,AC50,[1],5.62 µM (active)
same,AC50,[2],8.97 µM (active)
same,AC50,[3],8.49 µM (active)
same,outcome,[3],inactive
CCCCCCCc1ccc(O)cc1,AC50,[1],29.2 µM (active)
same,AC50,[2],50 µM (active)
same,AC50,[3],28 µM (active) and 26.6 µM (active) and 27.7 µM (active)
same,outcome,[19],inactive
same,AC50,[20],50 µM (active)
Cc1cccc(N)c1,outcome,[1],inactive
same,outcome,[2],inactive
